Molecules are shown by their SMILES.

Assay [1] deals with Sphingosine kinase 1 (Homo sapiens) (UniProt Q9NYA1). To be noted: at 1 µM.
In assay [2] the target is T1, Sphingosine kinase 2 (Homo sapiens) (UniProt Q9NRA0).
T1 sequence (whole entry): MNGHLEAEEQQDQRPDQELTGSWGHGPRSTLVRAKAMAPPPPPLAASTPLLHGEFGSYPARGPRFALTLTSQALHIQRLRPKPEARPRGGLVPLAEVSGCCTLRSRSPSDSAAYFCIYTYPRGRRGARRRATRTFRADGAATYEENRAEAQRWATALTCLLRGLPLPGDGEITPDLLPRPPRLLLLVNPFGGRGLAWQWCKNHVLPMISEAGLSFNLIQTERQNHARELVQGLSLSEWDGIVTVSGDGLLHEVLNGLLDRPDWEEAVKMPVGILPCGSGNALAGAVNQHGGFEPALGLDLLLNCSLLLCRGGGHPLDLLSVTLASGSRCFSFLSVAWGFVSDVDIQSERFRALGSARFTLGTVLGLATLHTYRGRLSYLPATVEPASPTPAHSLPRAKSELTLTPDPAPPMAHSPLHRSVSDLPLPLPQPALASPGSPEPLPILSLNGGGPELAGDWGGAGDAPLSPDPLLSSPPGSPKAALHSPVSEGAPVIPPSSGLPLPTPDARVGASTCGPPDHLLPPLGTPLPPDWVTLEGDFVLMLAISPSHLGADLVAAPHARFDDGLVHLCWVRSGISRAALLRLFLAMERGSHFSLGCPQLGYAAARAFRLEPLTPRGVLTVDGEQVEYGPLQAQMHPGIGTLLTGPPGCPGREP
The settings on record: at 0.1 µM.

Assay [3] has as its target T1, Sphingosine kinase 2 (Homo sapiens). To be noted: at 1 µM.
Assay [4] deals with Casein kinase II subunit alpha (Homo sapiens) (UniProt P68400). The settings on record: at 0.1 µM.
Sequence of Casein kinase II subunit alpha (Homo sapiens) (P68400 whole entry, looked up): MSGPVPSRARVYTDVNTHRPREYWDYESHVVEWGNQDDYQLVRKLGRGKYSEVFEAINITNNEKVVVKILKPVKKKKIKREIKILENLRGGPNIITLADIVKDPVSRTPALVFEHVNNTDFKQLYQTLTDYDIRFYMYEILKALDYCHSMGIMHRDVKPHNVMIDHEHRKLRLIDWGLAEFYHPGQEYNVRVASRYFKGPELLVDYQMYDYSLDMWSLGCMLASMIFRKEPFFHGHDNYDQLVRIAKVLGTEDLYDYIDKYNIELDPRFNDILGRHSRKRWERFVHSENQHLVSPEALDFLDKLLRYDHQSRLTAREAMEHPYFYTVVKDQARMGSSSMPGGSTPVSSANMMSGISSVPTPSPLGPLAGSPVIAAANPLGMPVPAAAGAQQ
For assay [5] the target is unchanged. The settings on record: at 1 µM.
The target of assay [6] is T2, Inhibitor of nuclear factor kappa-B kinase subunit alpha (Homo sapiens) (UniProt O15111).
T2 sequence (whole entry): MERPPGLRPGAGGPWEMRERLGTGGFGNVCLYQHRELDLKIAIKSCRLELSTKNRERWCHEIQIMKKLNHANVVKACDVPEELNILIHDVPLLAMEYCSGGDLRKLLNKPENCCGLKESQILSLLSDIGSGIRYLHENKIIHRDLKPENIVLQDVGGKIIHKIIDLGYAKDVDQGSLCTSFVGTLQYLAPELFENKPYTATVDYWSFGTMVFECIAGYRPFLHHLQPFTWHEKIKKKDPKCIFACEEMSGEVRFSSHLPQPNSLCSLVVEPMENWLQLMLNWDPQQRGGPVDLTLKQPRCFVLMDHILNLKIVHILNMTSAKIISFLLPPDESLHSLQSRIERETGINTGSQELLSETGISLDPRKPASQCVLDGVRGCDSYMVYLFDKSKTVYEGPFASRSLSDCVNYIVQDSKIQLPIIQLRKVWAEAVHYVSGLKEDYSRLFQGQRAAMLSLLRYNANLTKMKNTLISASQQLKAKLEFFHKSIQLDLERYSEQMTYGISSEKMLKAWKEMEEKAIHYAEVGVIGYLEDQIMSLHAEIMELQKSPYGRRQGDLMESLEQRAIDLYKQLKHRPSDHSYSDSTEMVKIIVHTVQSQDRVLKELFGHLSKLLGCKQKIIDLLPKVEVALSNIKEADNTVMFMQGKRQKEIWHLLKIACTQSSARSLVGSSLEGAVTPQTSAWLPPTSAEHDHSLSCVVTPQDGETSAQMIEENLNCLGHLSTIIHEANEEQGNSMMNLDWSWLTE
To be noted: at 0.1 µM.

Assay [7] addresses T2, Inhibitor of nuclear factor kappa-B kinase subunit alpha (Homo sapiens). The settings on record: at 1 µM.
The target of assay [8] is T3, Inhibitor of nuclear factor kappa-B kinase subunit beta (Homo sapiens) (UniProt O14920).
T3 sequence (whole entry): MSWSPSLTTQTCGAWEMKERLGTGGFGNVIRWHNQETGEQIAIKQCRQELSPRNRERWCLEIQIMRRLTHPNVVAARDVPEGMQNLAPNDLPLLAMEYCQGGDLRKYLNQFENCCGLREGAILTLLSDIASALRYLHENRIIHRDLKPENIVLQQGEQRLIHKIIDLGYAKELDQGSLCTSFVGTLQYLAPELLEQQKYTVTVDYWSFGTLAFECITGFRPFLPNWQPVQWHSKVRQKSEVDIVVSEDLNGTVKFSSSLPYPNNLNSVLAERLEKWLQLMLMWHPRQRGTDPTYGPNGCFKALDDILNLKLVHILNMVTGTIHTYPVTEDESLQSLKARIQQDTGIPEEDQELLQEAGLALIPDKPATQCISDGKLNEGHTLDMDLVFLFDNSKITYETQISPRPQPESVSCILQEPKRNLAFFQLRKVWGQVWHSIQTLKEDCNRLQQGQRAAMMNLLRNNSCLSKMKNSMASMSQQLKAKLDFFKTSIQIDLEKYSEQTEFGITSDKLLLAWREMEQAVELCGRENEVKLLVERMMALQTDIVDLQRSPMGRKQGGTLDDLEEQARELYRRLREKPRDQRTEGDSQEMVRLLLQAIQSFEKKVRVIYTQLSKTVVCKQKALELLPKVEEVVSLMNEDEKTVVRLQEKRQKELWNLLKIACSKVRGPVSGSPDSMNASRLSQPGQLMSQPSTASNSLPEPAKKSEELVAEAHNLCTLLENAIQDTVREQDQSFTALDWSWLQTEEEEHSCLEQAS
To be noted: at 0.1 µM.

Assay [9] has as its target T3, Inhibitor of nuclear factor kappa-B kinase subunit beta (Homo sapiens). To be noted: at 1 µM.
In assay [10] the target is T4, Inhibitor of nuclear factor kappa-B kinase subunit epsilon (Homo sapiens) (UniProt Q14164).
T4 sequence (whole entry): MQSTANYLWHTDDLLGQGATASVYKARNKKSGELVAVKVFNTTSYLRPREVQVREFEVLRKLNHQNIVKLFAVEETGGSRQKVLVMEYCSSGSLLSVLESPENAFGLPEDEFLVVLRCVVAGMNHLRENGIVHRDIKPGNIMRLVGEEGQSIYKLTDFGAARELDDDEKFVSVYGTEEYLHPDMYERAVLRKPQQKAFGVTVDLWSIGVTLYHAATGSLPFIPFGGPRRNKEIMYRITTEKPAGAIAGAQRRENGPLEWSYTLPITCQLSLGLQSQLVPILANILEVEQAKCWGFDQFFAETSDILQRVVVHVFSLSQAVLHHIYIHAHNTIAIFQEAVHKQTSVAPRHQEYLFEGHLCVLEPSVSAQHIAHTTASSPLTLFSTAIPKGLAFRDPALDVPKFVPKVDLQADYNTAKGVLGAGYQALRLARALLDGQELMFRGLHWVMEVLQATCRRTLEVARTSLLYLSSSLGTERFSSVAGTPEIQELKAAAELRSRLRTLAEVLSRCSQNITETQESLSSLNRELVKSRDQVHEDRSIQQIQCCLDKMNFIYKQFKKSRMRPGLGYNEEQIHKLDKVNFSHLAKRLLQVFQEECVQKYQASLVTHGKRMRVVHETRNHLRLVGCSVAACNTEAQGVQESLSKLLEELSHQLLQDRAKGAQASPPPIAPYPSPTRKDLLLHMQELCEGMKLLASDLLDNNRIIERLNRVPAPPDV
To be noted: at 0.1 µM.

In assay [11] the target is T4, Inhibitor of nuclear factor kappa-B kinase subunit epsilon (Homo sapiens). To be noted: at 1 µM.
For assay [12], the target named is T5, Serine/threonine-protein kinase Nek1 (Homo sapiens) (UniProt Q96PY6).
T5 sequence (whole entry): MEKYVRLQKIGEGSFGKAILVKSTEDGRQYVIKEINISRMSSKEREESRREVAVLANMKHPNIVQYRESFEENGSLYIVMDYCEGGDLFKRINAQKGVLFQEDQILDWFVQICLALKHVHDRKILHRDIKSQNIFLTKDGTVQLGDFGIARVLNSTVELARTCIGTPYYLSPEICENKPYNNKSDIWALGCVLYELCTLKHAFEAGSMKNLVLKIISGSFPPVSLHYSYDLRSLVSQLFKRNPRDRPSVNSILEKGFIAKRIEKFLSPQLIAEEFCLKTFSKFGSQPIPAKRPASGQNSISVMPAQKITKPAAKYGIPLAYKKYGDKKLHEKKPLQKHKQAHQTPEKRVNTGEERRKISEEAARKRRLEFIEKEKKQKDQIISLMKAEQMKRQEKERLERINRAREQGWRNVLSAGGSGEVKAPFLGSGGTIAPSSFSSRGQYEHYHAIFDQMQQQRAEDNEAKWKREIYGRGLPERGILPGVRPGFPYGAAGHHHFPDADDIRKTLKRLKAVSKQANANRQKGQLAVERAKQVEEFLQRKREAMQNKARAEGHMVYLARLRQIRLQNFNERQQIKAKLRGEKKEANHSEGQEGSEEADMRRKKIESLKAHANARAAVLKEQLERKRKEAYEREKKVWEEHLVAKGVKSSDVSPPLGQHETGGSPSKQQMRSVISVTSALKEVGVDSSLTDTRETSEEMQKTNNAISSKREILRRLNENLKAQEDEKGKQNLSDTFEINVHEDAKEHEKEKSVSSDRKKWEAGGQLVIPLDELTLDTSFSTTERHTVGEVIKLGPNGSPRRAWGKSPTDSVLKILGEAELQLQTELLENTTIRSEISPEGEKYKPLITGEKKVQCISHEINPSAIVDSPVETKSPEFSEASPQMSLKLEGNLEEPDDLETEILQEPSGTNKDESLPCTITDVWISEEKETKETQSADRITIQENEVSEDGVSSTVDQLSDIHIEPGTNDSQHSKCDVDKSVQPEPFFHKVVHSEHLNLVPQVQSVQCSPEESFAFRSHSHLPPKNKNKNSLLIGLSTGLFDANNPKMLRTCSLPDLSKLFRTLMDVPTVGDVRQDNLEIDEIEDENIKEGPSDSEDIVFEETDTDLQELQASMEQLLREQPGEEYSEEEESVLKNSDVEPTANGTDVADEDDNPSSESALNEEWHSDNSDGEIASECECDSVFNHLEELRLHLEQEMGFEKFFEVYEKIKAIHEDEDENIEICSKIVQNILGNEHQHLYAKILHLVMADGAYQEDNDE
To be noted: at 0.1 µM.

For assay [13], the target named is T5, Serine/threonine-protein kinase Nek1 (Homo sapiens). The settings on record: at 1 µM.
The target in assay [14] is T6, Serine/threonine-protein kinase Nek2 (Homo sapiens) (UniProt P51955).
T6 sequence (whole entry): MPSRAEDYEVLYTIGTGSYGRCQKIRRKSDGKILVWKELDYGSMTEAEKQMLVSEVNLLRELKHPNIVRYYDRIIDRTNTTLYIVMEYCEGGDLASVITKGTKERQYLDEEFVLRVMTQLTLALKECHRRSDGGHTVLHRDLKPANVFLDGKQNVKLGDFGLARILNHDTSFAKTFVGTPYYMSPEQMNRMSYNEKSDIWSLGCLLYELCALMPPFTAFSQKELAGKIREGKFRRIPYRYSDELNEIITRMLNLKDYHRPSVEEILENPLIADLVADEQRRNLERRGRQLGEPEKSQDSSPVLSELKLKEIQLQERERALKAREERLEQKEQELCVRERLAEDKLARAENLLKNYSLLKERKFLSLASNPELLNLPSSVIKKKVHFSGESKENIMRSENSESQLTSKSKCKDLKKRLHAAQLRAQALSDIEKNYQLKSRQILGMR
The settings on record: at 0.1 µM.

Assay [15] concerns the target T6, Serine/threonine-protein kinase Nek2 (Homo sapiens). The settings on record: at 1 µM.
In assay [16] the target is Serine/threonine-protein kinase Nek6 (Homo sapiens) (UniProt Q9HC98). The settings on record: at 0.1 µM.
Sequence of Serine/threonine-protein kinase Nek6 (Homo sapiens) (Q9HC98 whole entry): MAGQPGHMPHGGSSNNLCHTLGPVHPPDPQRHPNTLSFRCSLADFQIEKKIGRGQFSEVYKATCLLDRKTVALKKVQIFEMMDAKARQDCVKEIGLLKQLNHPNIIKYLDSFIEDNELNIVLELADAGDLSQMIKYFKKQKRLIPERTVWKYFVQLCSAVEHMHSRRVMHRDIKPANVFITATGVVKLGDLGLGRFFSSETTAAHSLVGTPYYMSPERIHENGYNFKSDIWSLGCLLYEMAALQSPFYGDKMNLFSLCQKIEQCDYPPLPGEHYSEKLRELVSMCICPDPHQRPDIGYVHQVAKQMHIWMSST
Assay [17] has the same target. To be noted: at 1 µM.
The target in assay [18] is Serine/threonine-protein kinase Nek7 (Homo sapiens) (UniProt Q8TDX7). The settings on record: at 0.1 µM.
Sequence of Serine/threonine-protein kinase Nek7 (Homo sapiens) (Q8TDX7 whole entry, looked up): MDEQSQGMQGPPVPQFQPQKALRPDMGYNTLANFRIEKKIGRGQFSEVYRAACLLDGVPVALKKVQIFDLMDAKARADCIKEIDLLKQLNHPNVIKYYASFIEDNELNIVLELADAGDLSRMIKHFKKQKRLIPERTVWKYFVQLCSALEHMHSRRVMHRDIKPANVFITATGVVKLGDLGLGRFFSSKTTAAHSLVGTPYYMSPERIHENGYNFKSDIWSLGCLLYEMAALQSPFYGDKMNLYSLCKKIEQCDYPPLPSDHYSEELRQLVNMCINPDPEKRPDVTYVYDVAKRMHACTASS
Assay [19] shares this target. The settings on record: at 1 µM.
Assay [20] deals with T7, Serine/threonine-protein kinase Nek9 (Homo sapiens) (UniProt Q8TD19).
T7 sequence (whole entry): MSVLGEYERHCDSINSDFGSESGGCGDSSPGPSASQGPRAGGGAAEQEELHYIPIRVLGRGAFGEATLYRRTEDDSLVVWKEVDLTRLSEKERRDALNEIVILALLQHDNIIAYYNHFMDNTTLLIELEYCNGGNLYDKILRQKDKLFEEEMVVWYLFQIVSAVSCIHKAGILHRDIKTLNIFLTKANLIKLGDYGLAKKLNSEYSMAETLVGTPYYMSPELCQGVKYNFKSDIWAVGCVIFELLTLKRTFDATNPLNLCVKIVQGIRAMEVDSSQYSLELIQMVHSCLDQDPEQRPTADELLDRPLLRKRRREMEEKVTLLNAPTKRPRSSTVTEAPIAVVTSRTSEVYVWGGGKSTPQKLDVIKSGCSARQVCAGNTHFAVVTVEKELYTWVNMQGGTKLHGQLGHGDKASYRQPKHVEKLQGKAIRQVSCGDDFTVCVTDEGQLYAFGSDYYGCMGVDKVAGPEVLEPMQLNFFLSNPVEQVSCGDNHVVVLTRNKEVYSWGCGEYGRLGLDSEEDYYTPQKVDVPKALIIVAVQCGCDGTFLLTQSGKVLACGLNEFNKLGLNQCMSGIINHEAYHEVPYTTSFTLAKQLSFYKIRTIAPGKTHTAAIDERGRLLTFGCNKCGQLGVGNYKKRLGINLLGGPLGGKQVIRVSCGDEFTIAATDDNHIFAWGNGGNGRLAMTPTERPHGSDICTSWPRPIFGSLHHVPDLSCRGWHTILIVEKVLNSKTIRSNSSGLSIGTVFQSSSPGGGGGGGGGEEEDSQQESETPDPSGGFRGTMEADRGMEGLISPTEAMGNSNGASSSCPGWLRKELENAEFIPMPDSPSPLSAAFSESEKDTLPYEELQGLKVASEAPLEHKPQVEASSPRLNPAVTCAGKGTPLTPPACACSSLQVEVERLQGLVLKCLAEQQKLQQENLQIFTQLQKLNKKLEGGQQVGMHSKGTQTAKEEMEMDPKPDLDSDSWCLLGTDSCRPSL
To be noted: at 0.1 µM.

Sequence of Sphingosine kinase 1 (Homo sapiens) (Q9NYA1 whole entry): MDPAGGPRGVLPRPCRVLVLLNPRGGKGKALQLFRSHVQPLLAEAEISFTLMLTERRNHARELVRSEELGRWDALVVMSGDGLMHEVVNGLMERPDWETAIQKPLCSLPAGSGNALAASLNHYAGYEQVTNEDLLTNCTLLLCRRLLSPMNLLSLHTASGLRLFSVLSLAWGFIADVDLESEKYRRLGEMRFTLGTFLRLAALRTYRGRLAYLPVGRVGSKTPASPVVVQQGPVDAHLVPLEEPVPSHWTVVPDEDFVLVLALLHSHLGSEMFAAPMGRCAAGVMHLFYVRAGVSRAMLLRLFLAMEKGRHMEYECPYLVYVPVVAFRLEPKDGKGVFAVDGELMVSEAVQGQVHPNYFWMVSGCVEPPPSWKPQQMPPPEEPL

In the case of `CNC(=O)c1cc(-c2ccc(F)cc2)cc(-c2ccc(S(=O)(=O)N3CCCC3)cc2)c1N`, the inhibition in assay [1] was -1.82%; in [2], -0.5%; in assay [3], -0.63%; in assay [4], 15.5%; in [5], 3.05%; in assay [6], 7.04%. The inhibition turned out to be 4.67% in assay [7]; 5.48% in [8]; 5.18% in assay [9]; 2.88% in [10]; 3.73% in [11]; 1.09% in assay [12]. The inhibition in assay [13] came out at 2.25%; in assay [14], 4.19%; in assay [15], 2.55%; in assay [16] it was 3.41%; in [17], 2.7%; in assay [18] it was 3.41%. Besides, the values for the inhibition in [19] and in [20] were 7.48% and 5.37%, respectively.

For the origin of these results see ChEMBL document CHEMBL1961873, “Compounds: GSK PKIS; Assays: Nanosyn kinase panel” (2012).
